An excerpt weighted towards active compounds, which were near 14% of everything screened.
Marburg entry inh – blocks Marburg virus binding to or entry into cells. Marburg virus pseudotyped entry inhibition, cell reporter. Potency, µM (series often up to 37.8 µM), without a hit: top-dose activity change, negative = inhibition, actives largely listed as inhibitors. hit rate 1.8% among 300,000; calls by dose curve; tested in HEK293 cells; also: potency is read from the fitted curve at half-maximal effect
Lassa entry inh – Lassa virus entry inhibition. Lassa virus pseudotype entry inhibition, cell reporter. Potency, µM (highest dose often 37.9 µM), for inactives: at the highest dose activity change, negative = inhibition, hits mostly inhibitors. hit rate 1.2% among 300,000. AID 540256; calls by dose curve; tested in HEK293 cells; also: potency is read from the fitted curve at half-maximal effect; nearly all actives have a fitted effect of over 50% in size
Pf growth 48h – P. falciparum growth inhibition at 48 hours (one generation); P. falciparum luciferase growth in erythrocytes, 48 h; AID 504832; hit rate 5.9% among 310,000; Potency, µM (top dose mostly 28.7 µM), inactives show at the highest dose activity change, negative = inhibition, hits mostly inhibitors; also: potency is read from the fitted curve at half-maximal effect
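Here the parasites carry a stable luciferase gene and grow inside erythrocytes in Albumax-based RPMI medium with compound for one erythrocytic cycle. Activity is scored as loss of luminescent signal.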
Pf growth 96h – P. falciparum growth inhibition at 96 hour, primary screen for plastid delayed-death inhibitors; P. falciparum luciferase reporter growth, 96 h; AID 504834; hit rate 6.9% among 320,000; Potency, µM (titrated, usually from 28.7 µM), inactives show at the highest dose activity change, negative = inhibition, actives largely listed as inhibitors; also: potency is read from the fitted curve at half-maximal effect
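Compounds incubated with erythrocytes infected by luciferase-expressing P. falciparum (2% hematocrit, 0.05% parasitemia final) for 96 hours, 37 C in 5% CO2. Growth inhibition scored as decreased luciferase luminescence.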
HCV inh – blocks hepatitis C virus; Potency, µM (highest dose often 41.8 µM), inactives show at the top dose activity change, negative = inhibition, most hits filed as inhibitors; Huh7.5.1 HCVcc-Cre infection, luciferase reporter, 44 h; hit rate 3.4% among 340,000; also: potency is read from the fitted curve at half-maximal effect
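Antiviral activity was scored by luciferase reporter output from cells infected with HCVcc-Cre (~0.5 moi) in presence of compound, 44 h infection period, cells seeded 1,000/well 4 h prior.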
HCMV antiviral – human cytomegalovirus inhibition; HFF cells, HCMV-luciferase reporter, 72 h; stronger effect = lower value; activity change, negative = inhibition, % at 57.5 µM; hit rate 4.5% among 410,000; AID 1259415; in the data active = activity change below about -60%; inconclusive = no clear call, values can overlap the other calls; inactive = above about -39%
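Two compound doses tested in HFFs infected with HCMV-luciferase, MOI 1 PFU/cell, 72 h at 37C. Lysate luminescence read with OneGlo; data normalized against buffer-only and 10uM Salinomycin inhibitor controls.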
An asterisk follows results filed as active; ? = inconclusive; . = no result shown; ! = a repeat was not active; [ ] = another dose, or the depositor's remark. Unless noted, calls follow the shape of the dose curve; as a rule, active = well fitted inhibition curve with a large enough effect; inconclusive = small, poorly fitted or top-dose-only effect, or another doubt; inactive = no such curve, though single readings can be large or run the other way. % is scaled to controls: 0 for no effect and ±100 for the full control effect.

SMILES | Marburg entry inh | Lassa entry inh | Pf growth 48h | Pf growth 96h | HCV inh | HCMV antiviral
Cc1cccc(NC(=O)c2c(N)sc3c2CCC(C)C3)c1 (stereo not drawn) | ? | 4.3%[46.1 µM] | . | . | . | -28.7
Cc1nnc(SCCn2c(N3CCN(Cc4ccccc4)CC3)nc3c2c(=O)[nH]c(=O)n3C)s1 | ? | -15.9% | ? | 7.38µM* | 7.9% | -19.2
O=C(COc1ccccc1)Nc1cc(NC(=O)COc2ccccc2)cc(C(=O)O)c1 | 9.4% | ? | 13.1% | ? | 14.8% | -8.0
O=[N+]([O-])c1cc(-n2cnnn2)ccc1N1CCC(Cc2ccccc2)CC1 | ? | -26.0% | ? | 10.7% | ? | -103.2*
COc1cc(CNCCc2c[nH]c3ccccc23)cc(OC)c1OC | . | . | . | . | . | 3.7
CCOC(=O)N1CCc2c(sc(NC(=O)C3=COCCO3)c2C(N)=O)C1 | 3.6% | -1.2% | ? | ? | . | 8.5
CC1CC(C)CN(c2ccc(-n3cnnn3)cc2[N+](=O)[O-])C1 (stereo not drawn) | ? | -17.0% | -6.1% | 54.1% | 3.0% | -39.1
C=CCn1c(COc2cccc(C)c2)nnc1SC(C)C(=O)NC1CC1 (stereo not drawn) | . | . | ? | 13.1µM* | 1.9% | -28.2
Cc1ccc(S(=O)(=O)N=N/C=C2\C=CC=CN2O)cc1 | . | . | . | . | . | -3.6
COc1ccccc1N1CCN(C(c2cc3ccc(C)cc3[nH]c2=O)c2nnnn2C2CCCC2)CC1 (stereo not drawn) | 13µM* | -8.8% | 1.85µM* | -18.7% | -5.9% | 7.4
CCCOC(=O)C(C)n1c(-c2ccccc2)nc2ccccc2c1=O (stereo not drawn) | -3.9% | -1.7% | 0.0% | ? | 11.7% | -4.0
CN1C(=O)C(C)(C)c2cc(S(=O)(=O)NCc3ccc(C(=O)NCc4ccco4)cc3)ccc21 | . | . | 13.0% | ? | 8.5% | 46.6
O=C(c1ccc(F)cc1)C(CN1CCOCC1)c1ccccc1 (stereo not drawn) | ? | ? | ? | ? | 11.2µM* | -76.6*
Cc1ccc2c(CN3CCN(S(=O)(=O)c4ccc5c(c4)OCCO5)CC3)cc(=O)oc2c1C | ? | ? | 9.28µM* | ? | 12.6µM* | -77.9*
O=P(Oc1ccccc1)(Oc1ccccc1)C(Nc1ccccc1)c1ccccc1 (stereo not drawn) | ? | ? | ? | 1.65µM* | 8.5% | -24.0
CCOC(=O)C1(CCOc2ccccc2)CCN(Cc2ccc(OC)cc2)CC1 | . | . | . | . | 12.6µM* | -31.6
Cc1cc(OCC(=O)Nc2ccc(S(=O)(=O)N3CCN(C)CC3)cc2)ccc1Br | ? | ? | 11.7µM* | 6.57µM* | ? | -34.8
CCC(=O)NC(=S)Nc1ccc(NC(=O)c2ccc(Br)o2)cc1 | . | . | ? | 0.0% | ? | -103.1*
O=C1N(Cc2cccc(C(F)(F)F)c2)c2ccccc2S(=O)(=O)N1c1cccc(Cl)c1 | . | -10.9%[46.1 µM] | . | . | . | -18.8
CCC(C(=O)NCCC(C)C)n1ccc2cc(S(=O)(=O)N3CCCCC3)ccc21 (stereo not drawn) | . | . | 11.7µM* | 36.4% | 10µM* | .
COc1ccc(NC(=O)c2nn(C)cc2[N+](=O)[O-])cc1 | . | . | 120.3% | 0.0% | 0.0% | -28.8
O=[N+]([O-])c1ccccc1CNCCc1c[nH]c2ccccc12 | -7.0% | 1.5% | 2.94µM* | -29.3% | -8.1% | 126.2
C#CCOCCOCCOCCNc1nc(N2CCN(C(=O)C(Cc3ccc(O)cc3)n3cc(C(N)CC(C)C)nn3)CC2)nc(N2CCN(C(=O)C(Cc3cc4ccccc4[nH]3)n3cc(C(N)Cc4ccc(O)cc4)nn3)CC2)n1 (stereo not drawn) | . | . | ? | 13.1µM* | . | .
Cc1c(Cl)cccc1NC(=S)N1CCCN(Cc2ccc(F)cc2)C1 | 3.98µM* | 21.0%[46.1 µM] | ? | ? | -19.5% | 0.0
CC(NS(=O)(=O)c1ccc(Br)cc1)C(c1cccs1)N1CCN(C)CC1 (stereo not drawn) | . | . | -21.5% | ? | ? | -7.8
SMILES | Marburg entry inh | Lassa entry inh | Pf growth 48h | Pf growth 96h | HCV inh | HCMV antiviral
COc1ccc(CCNC(=O)CSc2nnnn2-c2cccc(C(C)=O)c2)cc1OC | 11.8%[46.1 µM] | 7.9%[46.1 µM] | . | . | . | -3.2
C/C=C(\C)C(=O)O[C@@H]([C@H](O)c1cc2ccc(=O)oc2cc1OC)C(C)(C)O | . | . | 37.3% | 49.2% | 9.0% | 7.2
CCCCCCCCN1C(=O)[C@H](CC(=O)NCc2cccc3ccccc23)C[C@@]2(C(=O)OCC)CCCC=C12 | . | . | . | . | . | 16.7
CCOC(=O)C1(CCOc2ccccc2)CCN(CC2CC2)CC1 | ? | -18.2% | 0.0% | ? | -0.3% | 5.3
C[C@@H]1CCC(=O)N(CC[C@H](Oc2ccccc2)c2ccccc2)CC1 | . | . | ? | ? | -18.7% | -64.5*
Cc1cccc(CNCCc2c[nH]c3ccccc23)c1 | 10µM* | ? | ? | ? | ? | -99.2*
Cc1ccc(C)c(N2CCN(C(=O)c3ccc(Cl)c(NC4=NC5CS(=O)(=O)CC5S4)c3)CC2)c1 (stereo not drawn) | ? | -29.3%[46.1 µM] | ? | ? | ? | -10.9
COc1cccc(C2CCCN2Cc2nc(-c3cnccn3)no2)c1 (stereo not drawn) | . | . | 13.1µM* | 14.2% | 9.8% | -33.2
CCOC(=O)C1(CCc2ccccc2)CCN(Cc2ccc3c(c2)OCCO3)CC1 | ? | ? | 1.7% | 10.4µM* | ? | -77.0*
CC(C)(C)NC[C@H](O)COc1nsnc1N1CCOCC1 | 0.5% | 3.7% | 2.39µM*! | 0.675µM*! | 20.4% | 46.4
CCN(C(=O)COC(=O)c1c(NC(C)=O)sc(C)c1C)c1c(N)n(Cc2ccccc2)c(=O)[nH]c1=O | . | . | . | . | ? | 0.0
CCCn1c(CNS(=O)(=O)c2ccc(C)cc2)nc2ccccc21 | -12.5% | 4.3% | -0.8% | ? | 1.7% | 33.9
Cc1ccc(NC(=O)c2ccc([N+](=O)[O-])o2)c(C)c1 | . | . | ? | -30.8% | 14.1µM* | -24.6
CCc1ccc(/C=C/C(=O)C2C(=O)c3ccccc3C2=O)cc1 | ? | 2.31µM* | 0.928µM* | 0.928µM* | ? | 15.4
CCOC(=O)c1c(C)[nH]c(C(C)=NNC(=O)c2cccs2)c1C | ? | ? | . | . | ? | -25.9
C[C@@H]1CN([C@@H](C)CO)S(=O)(=O)c2ccc(-c3ccc(C#N)cc3)cc2O[C@@H]1CN(C)Cc1ccccn1 | . | . | . | . | . | -34.1
COc1ccc2cc(C(=O)C3CCCN(Cc4ccccn4)C3)ccc2c1 (stereo not drawn) | ? | -4.3%[46.1 µM] | 9.28µM* | -21.3% | -19.7% | ?
